“And” between values parts separate entries of the source, which are not always exact repeats. Identical values can stand only once. Inconclusive results are not listed. Entries that show only a call come without a potency. Where a structure was tested more than once in an assay, its records may differ in their call. The source made the active and inactive calls. The call rests on the fitted dose curve; in most records, active means well fitted cell-killing curve with a large enough effect in the repeat runs; inconclusive means weak or mixed curves, or effect the other way; inactive means flat fitted curve, though single readings scatter.
Potency means the concentration at half of the fitted maximal effect.

A short description of this assay: qHTS assay to identify small molecule agonists of the androgen receptor (AR) signaling pathway in the presence of an antagonist - cell viability counter screen (AID 1259379). Further: nearly all actives have a fitted effect of over 25% in size. To be noted: MDA-kb2 viability, CellTiter-Fluor, 16 h; series mostly up to 92.4 µM. From the text: National Center for Advancing Translational Sciences [NCATS]
NIH Chemical Genomics Center [NCGC]
U.S. Environmental Protection Agency [EPA]
National Institutes of Environmental Health Sciences [NIEHS]
National Toxicology Program [NTP]
U.S. Food and Drug Administration [FDA]
Androgen receptor (AR) is an important member of nuclear receptor family. Its signaling plays a critical role in AR-dependent prostate cancer and other androgen related diseases. Considerable attention has been given in the past decades to develop methods to study and screen for the environmental chemicals that have the potential to interfere with metabolic homeostasis, reproduction, developmental and behavioral functions. Therefore AR binding assay for screening against androgen agonists and antagonists can be used to identify potential endocrine disruptors.
MDA-kb2 cells (from ATCC, deposited by Wilson et al.) are human breast carcinoma cells that were stably transfected with a luciferase reporter gene under control of the MMTV promoter that contains response elements for both androgen receptor (AR) and glucocorticoid receptor (GR). This particular screening for measuring luciferase reporter gene activity using MDA-kb2 cells against Tox21 10K library compounds is a confirmation study on agonist mode screening in the presence of AR-antagonist compound (Nilutamide) at 3.0uM final concentration. The cytotoxicity of the compounds was tested in parallel by measuring the cell viability using CellTiter-Fluor assay system (Promega, Madison, WI) in the same wells.
Tox21 Assay Protocol Summary:
MDA-kb2 cells (cells cultured without CO2) were dispensed at 3,000 cells/well in 4uL of culture medium into white wall/solid-bottom 1536-well plates (Corning Life Sciences, Corning, NY) using a Multidrop Combi (Thermo Fisher Scientific Inc., Waltham, MA) dispenser. The assay plates were incubated at 37C and 0% CO2 for 5hr. One uL of 3.0uM (final concentration) Nilutamide or assay buffer was added using two separate tips of Flying Reagent Dispenser (FRD, Aurora Discovery, San Diego, CA). Then 23nL of compounds dissolved in DMSO at 15 concentrations and positive controls were transferred to the assay plates using a Pintool station (Wako, San Diego, CA). The assay plates were incubated at 37C and 0% CO2 for 16 hr. After 15hr incubation at 37C, 1uL/well CellTiter-Fluor reagent (Promega Corporation) was added to each well of the assay plates using FRD. After 1hr incubation at 37C and 0% CO2, the fluorescence signal was measured using a ViewLux plate reader (PerkinElmer, Shelton, CT).
Background: Quantitative high-throughput screening tests each substance at several concentrations.
`O=C(Nc1ccc(Br)cc1)c1cc(Br)cc(Br)c1O`: the Potency is 21.6 µM (active) and 19.3 µM (active) and 29.8 µM (active). As to `CCC(C)c1cc([N+](=O)[O-])cc([N+](=O)[O-])c1O` (stereo not given), the Potency result was “inactive and 21.7 µM (active)”. `CC(C)c1ccc(CO)cc1`: the Potency entry is “inactive”. Take `Oc1cc(Cl)c(Cl)cc1Cl`: the Potency entry is “inactive”. On to `C=C(C)[C@H]1Cc2c(ccc3c2O[C@@H]2COc4cc(OC)c(OC)cc4[C@@H]2C3=O)O1`, for which the Potency is 55.2 nM (active) and 38.6 nM (active) and 47.3 nM (active). As for `Cc1ccc(N)c(N)c1`, the entry is “inactive”; as for `CCC(C)c1ccc(O)cc1` (stereo not given), “inactive”; as for `O=C(CCl)c1ccccc1`, “inactive”. Take `Nc1c(Cl)cc([N+](=O)[O-])cc1Cl`: the Potency result is “inactive”. For `Clc1nc(Cl)nc(Cl)n1`, the Potency result was “inactive”. Take `COC(=O)c1sccc1S(=O)(=O)NC(=O)Nc1nc(C)nc(OC)n1`: the Potency result was “inactive”. For the molecule `O=S(=O)(Oc1ccc(Cl)cc1)c1ccc(Cl)cc1`, the Potency result was “inactive”. Next, `CCCCCc1cc(O)cc(O)c1`: “inactive”. Take `OCC(O)CO`: the Potency result was “inactive”. Turning to `c1cc(OCC2CO2)ccc1Cc1ccc(OCC2CO2)cc1` (stereo not given), the Potency entry was “inactive”. Take `O=[N+]([O-])c1cccc2ccccc12`: the Potency result is “inactive”. Consider `Cc1cc(C)cc(C)c1`, for which the Potency result is “inactive”. As to `COc1ccc(C(CN(C)C)C2(O)CCCCC2)cc1` (stereo not given), the Potency result is “inactive”. In the case of `C[C@]12CCC(=O)C(O)=C1CC[C@@H]1[C@@H]2CC[C@]2(C)C(=O)CC[C@@H]12`, the Potency result is “inactive”. For the molecule `C[C@]12CCC(=O)C[C@@H]1CC[C@@H]1[C@@H]2CC[C@]2(C)[C@@H](O)CC[C@@H]12`, the Potency is 67.8 µM (active) and inactive. As for `Cc1ccc2c(c1N)C(=O)c1ccccc1C2=O`, the figure is 27 µM (active); as for `c1ccc(-c2cccc(-c3ccccc3)c2)cc1`, “inactive”; as for `CN(C)C(=O)Nc1ccc(Cl)cc1`, “inactive”. Turning to `CCCCNC(=O)n1c(NC(=O)OC)nc2ccccc21`, the Potency entry is “inactive”. Consider `Oc1c(Cl)c(Cl)c(Cl)c(Cl)c1Cl`, for which the Potency entry is “inactive”. Turning to `CCCCCCCCCCCOC(=O)c1ccccc1C(=O)OCCCCCCCCCCC`, the Potency entry was “inactive”. For the molecule `CCCCC(CC)COC(=O)Cl` (stereo not given), the Potency entry is “inactive”. Take `Nn1cnnc1`: the Potency result is “inactive”. As to `Cc1cc(Cl)ccc1OCCCC(=O)O`, the Potency entry was “inactive”. Consider `NNC(=S)NN`, for which the Potency entry is “inactive”.

As for `Oc1ccc(-c2ccccc2)cc1`, the Potency entry was “inactive”.

`CCOP(=S)(OCC)O/N=C(\C#N)c1ccccc1`: the Potency entry was “inactive”. For `C=CCc1ccc(OC)cc1`, the Potency entry was “inactive”. With `CCCCCCOC(=O)c1ccccc1C(=O)OCCCCCC`, the Potency entry was “inactive”. Take `Cc1ccc(OP(=O)(Oc2ccc(C)cc2)Oc2ccc(C)cc2)cc1`: the Potency entry is “inactive”. For the molecule `C#C[C@]1(O)CC[C@H]2[C@@H]3CCC4=CC(=O)CC[C@]4(C)[C@H]3CC[C@@]21C`, the Potency result was “inactive”. For `Nc1ccc(-c2ccccc2)cc1`, the Potency result is “inactive”.

In the case of `c1nc[nH]n1`, the Potency result was “inactive”. Consider `c1ccc(N=Nc2ccccc2)cc1`, for which the Potency result was “inactive”.

Consider `N#CC(Br)Br`, for which the Potency entry was “inactive”.

These data come from PubChem BioAssay (Tox21).
